Source: PubChem BioAssay (NCI)
Compounds without any hit were thinned out: in the full panel of roughly 83,000, 20% have a hit.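 Method: cells in 96-well plates; compound added at one concentration; 48 h incubation; percent growth measured; values under 10 scored active.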 A number with no mark means an inactive call. Activity calls are given as the source filed them.

Assays:
Assay in all cases: NCI-60 one-dose screen, 48 h (100 = growth as untreated, 0 = no growth, -100 = all killed)
Details in all cases: 10 µM unless noted
HCT-15 colon = tested on: HCT-15 colon
HT29 colon = tested on: HT29 colon
SNB-75 CNS = tested on: SNB-75 CNS
SNB-19 CNS = tested on: SNB-19 CNS
U251 CNS = tested on: U251 CNS
PC-3 prostate = tested on: PC-3 prostate
SK-MEL-5 melanoma = tested on: SK-MEL-5 melanoma
UACC-62 melanoma = tested on: UACC-62 melanoma
LOX IMVI melanoma = tested on: LOX IMVI melanoma
SK-MEL-28 melanoma = tested on: SK-MEL-28 melanoma

| SMILES | growth (HCT-15 colon) | growth (HT29 colon) | growth (SNB-75 CNS) | growth (SNB-19 CNS) | growth (U251 CNS) | growth (PC-3 prostate) | growth (SK-MEL-5 melanoma) | growth (UACC-62 melanoma) | growth (LOX IMVI melanoma) | growth (SK-MEL-28 melanoma) |
| --- | --- | --- | --- | --- | --- | --- | --- | --- | --- | --- |
| Cn1ccc2c3c(ccc21)CC3=O | 105% | 116% | 97.7% | 105% | 111% | 110% | 115% | 99.1% | 119% | 112% |
| CN(C)CC(=O)Nc1ccc2ncnc(Nc3ccc(Oc4cccc(C(F)(F)F)c4)c(Cl)c3)c2c1 | 1.59% (active) | 2.56% (active) | 87.2% | 70.3% | 36.2% | 61.7% | 66.5% | 88.2% | -93% (active) | 78% |
| O=C1/C(=C/c2ccc(Cl)cc2)COc2ccc(O)cc21 | 29.3% | 15.3% | 84.5% | 82.1% | 44.9% | 69.8% | 96.8% | 78.1% | -42.6% (active) | 96.8% |
| CN(C)c1ccc(Nc2cc(-c3cccc(OC(F)(F)F)c3)nc3ccc(N4CCCC4)cc23)cc1 | -45.5% (active) | -12.8% (active) | 55% | 66% | -59.2% (active) | 18% | 96.3% | 90.1% | -73.7% (active) | -85.3% (active) |
| Cc1cccc(Cl)c1NC(=O)c1ccc2nc(NC(=O)NCCN(C)C)sc2c1 | 99.3% | 80.1% | 23.7% | 105% | 80.4% | 62.2% | 67.3% | 97.3% | 91.5% | 87.6% |
| COc1ccc(-c2cc(-c3ccc(Cl)cc3)c(C#N)c(=O)n2CCCCC(=O)Nc2ccccc2N)cc1 | 19.3% | 21.1% | 22.5% | 69.9% | 55.1% | 50.1% | -39.1% (active) | 23.7% | -60.9% (active) | 65.4% |
| C#CCn1cnc2c(Nc3cccc(NC(=O)C=C)c3)ncnc21 | 73.3% | 90.6% | 66% | 89.9% | 88.2% | 71.5% | 88.7% | 82.6% | 100% | 87.6% |
| CCOC(=O)C#Cc1c(C(=O)OCC)nnn1[C@@H]1O[C@H](CO)[C@H]2OC3(CCCCC3)O[C@H]21 | -38.8% (active) | 7.93% (active) | 73.1% | 96% | 104% | 86.7% | 96.2% | 91.6% | 20.1% | 101% |
| O=C(Nc1cc(Cl)ccc1O)c1ccc(Nc2ccnc(C(F)(F)F)c2)cc1 | 30.9% | 95.5% | 69.2% | 24.6% | 31.7% | 14.7% | 47.1% | 27.7% | 27.8% | 83.6% |
| CC1=C(CCC(C)N(C)Cc2ccc(OCCCN3CCCC3)cc2)C(C)(C)CCC1 (stereo not given) | -14% (active) | -12% (active) | 63.1% | 41.8% | -11.9% (active) | 31.8% | -93.7% (active) | -63.9% (active) | -81.4% (active) | -80.6% (active) |
| O=S(=O)(NCCNc1nccc(-c2c(-c3cccc(F)c3)nc3occn23)n1)c1ccc(Br)cc1 | 77.9% | 52.3% | 78.4% | 93.3% | 85.5% | 73.8% | 76.3% | 77.5% | 75.9% | 91.9% |
| N#Cc1c(-c2ccc(Cl)cc2)nc(SCC(=O)NC2=NN=C(c3ccccc3)CS2)[nH]c1=O | 72.4% | 104% | 80.5% | 85.8% | 77.3% | 78.6% | 84.2% | 75.1% | 69.5% | 76.3% |
| COC1C[C@H](O[C@@H]2C[C@H](O[C@@H]3C[C@H](O[C@@H]4C(=O)c5c(cc6cc(O[C@H]7C[C@@H](O[C@H]8C[C@@H](O)[C@H](O)C(C)O8)[C@H](O)C(C)O7)c(C)c(O)c6c5O)C[C@H]4C(OC)C(=O)[C@@H](O)[C@@H](C)O)OC(C)[C@H]3O)OC(C)[C@@H]2O)OC(C)[C@@H]1O (stereo not given in full) | 44.3% | -8.54% (active) | -59% (active) | 0.994% (active) | 0.915% (active) | 9.36% (active) | -37.9% (active) | -64.7% (active) | -3.35% (active) | -22.9% (active) |
| COC(=O)[C@H]1CCCN1C[C@@H](O)CN1C(=O)/C(=C\c2cc(OC)c(OC)c(OC)c2)c2ccccc21 | 98% | 110% | 86% | 95.9% | 87.3% | 91.4% | 103% | 95.2% | 97.2% | 123% |
| Cc1nc(-c2ccccc2)cc2c(O)c(C(=O)NN)[nH]c(=O)c12 | 107% | 114% | 104% | 106% | 106% | 67.3% | 100% | 98.6% | 107% | 111% |
| Fc1ccc2[nH]cc(-c3nonc3-c3c[nH]c4ccc(Br)cc34)c2c1 | 9.29% (active) | -51.8% (active) | 33.7% | 35.8% | 13.6% | 26.7% | 49.8% | 28% | -53.9% (active) | 61.8% |
| O=C(CCC(=O)N/N=C/c1ccccc1O)N/N=C/c1ccccc1O | 22.5% | 84.1% | 78.6% | 57.9% | 26% | 31.1% | 36.3% | 24.9% | 21% | 45.2% |
| O=C1/C(=C/c2ccccc2Br)COc2ccc(O)c(O)c21 | -1.56% (active) | 47.6% | 23.2% | 27% | 4.99% (active) | 15.6% | 46.9% | 6.99% (active) | -76% (active) | 42.3% |
| Cc1nn(-c2ccccc2)c(Oc2ccccn2)c1-c1nc2ccccc2s1 | 91.4% | 92.6% | 97% | 100% | 97.8% | 91% | 84.4% | 91.4% | 97.3% | 106% |
| O=C(Cc1ccccc1)Nc1nc(O)c(/C=C2\C(=O)C=Cc3ccccc32)s1 | 100% | 111% | 95.5% | 92.3% | 101% | 92.4% | 103% | 94.6% | 97.6% | 114% |
| COc1ccc2nc3ccc(OC)cc3c(SCCCN)c2c1 | 47.3% | 37.4% | 89.3% | 94.8% | 82.7% | 65.6% | 108% | 113% | 63.1% | 121% |
| N#CC1=C(N)Oc2c(sc3c(Br)cccc23)C1c1ccc(F)cc1 (stereo not given) | 10.3% | 1.78% (active) | 34.3% | 47.8% | 21.4% | 23.6% | 23.6% | 26.4% | 27.4% | 57.6% |
| C[C@]12CC[C@@H]3c4ccc(O)c([N+](=O)[O-])c4CC[C@H]3[C@@H]1CCC2=O | 94.4% | 95.5% | 58.1% | 107% | 93.2% | 97% | 82.3% | 87.3% | 90.7% | 115% |
| Cc1ccccc1Cn1cnc2ccc(-c3cc(NC(=O)c4ccc(NC5CCN(C)CC5)cc4)n[nH]3)cc21 | 102% | 56.6% | -11.4% (active) | 95% | 75.9% | 68.8% | 79.3% | 73.2% | 56.7% | 92.2% |
| Brc1ccc2[nH]cc(-c3nonc3-c3c[nH]c4ccccc34)c2c1 | 19.5% | 11.2% | 46.5% | 63.8% | 43.3% | 35.2% | 59.7% | 39.2% | 2.2% (active) | 77.6% |
| COc1ccc(-c2nc3c(c(-c4ccccc4)nn3-c3ccccc3)c(-c3ccc(N4CCOCC4)cc3)c2C#N)cc1 | 91.4% | 105% | 105% | 103% | 84.8% | 101% | 101% | 91.1% | 92.2% | 100% |
